Experimental findings from PubChem BioAssay (NCATS) are described below.

Inconclusive results are not listed. The source made the active and inactive calls. The call rests on the fitted dose curve; in most records, active means well fitted cell-killing curve with a large enough effect; inconclusive means small, poorly fitted or top-dose-only effect, or effect the other way; inactive means no such curve, though single readings can be large or run the other way.
Potency means the concentration at half of the fitted maximal effect.

The first experiment in a line: Viability qHTS for spleen associated tyrosine kinase inhibitor (SYKi) naive MV4-11 cells (AID 1963823). Further: nearly all actives have a fitted effect of over 40% in size. As to conditions: MV4-11 AML viability, CellTiter-Glo luminescence, 72 h; series mostly up to 45 µM; viability (% of control): at the top concentration. In a few lines:
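Seeding of 500 SYKi-naive MV4-11 cells per well onto pre-dispensed compounds preceded a 72 hr incubation at 37 C. Luminescent CellTiter-Glo signal, read after 10 min at room temperature, reflected viable cells.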
Regarding `CC12CCC(CC1)C(C)(C)O2`, the “viability (% of control)” value is 67.2% (inactive). Turning to `Cc1cc(NS(=O)(=O)c2ccc(N)cc2)no1`, the “viability (% of control)” value is 83.1% (inactive).

Take `COc1ccc(CN(CCN(C)C)c2ccccn2)cc1`: the Potency is 16.8 µM (active). For `O=C(O)c1ccc[n+]([O-])c1`, the “viability (% of control)” value was 100% (inactive).

In the case of `CC(CC(C#N)(c1ccccc1)C(C)C)N(C)C` (stereo not given), the “viability (% of control)” value was 79.5% (inactive).

A short description of the next experiment: Viability qHTS for spleen associated tyrosine kinase inhibitor (SYKi) drug resistant MV4-11 cells (AID 1963824). Further: nearly all actives have a fitted effect of over 35% in size. As to conditions: SYKi-resistant MV4-11 viability, CellTiter-Glo, 72 h; series mostly up to 45 µM; viability, % of control: at the top concentration. An outline of the steps:
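SYK inhibitor-resistant MV4-11 AML cells, 500 per well, added to predispensed compounds and incubated 72 hr at 37 C, 5% CO2. Viability measured by CellTiter-Glo luminescence after 10 min at room temperature.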
For orientation: Quantitative high-throughput screening tests each substance at several concentrations.
Consider `Cn1c(=O)n(-c2ccc(C(C)(C)C#N)cc2)c2c3cc(C#Cc4cccnc4)ccc3ncc21`, for which the Potency was 0.0447 µM (active). On to `CCCN1CCC[C@@H](c2cccc(S(C)(=O)=O)c2)C1`, for which the Potency is 10.3 µM (active). For `CN1CCc2nc(C(=O)N[C@@H]3C[C@@H](C(=O)N(C)C)CC[C@@H]3NC(=O)C(=O)Nc3ccc(Cl)cn3)sc2C1`, the “viability, % of control” value was 72.4% (inactive). Consider `CCCN1CCC(c2cccc(S(C)(=O)=O)c2)CC1`, for which the “viability, % of control” value is 86.4% (inactive). Consider `COc1cc(N2CCOCC2)ccc1Nc1ncc(Cl)c(Nc2ccccc2NS(C)(=O)=O)n1`, for which the Potency is 0.206 µM (active). As to `c1ccc(C(OC2CCN(CCCc3nn[nH]n3)CC2)c2ccccc2)cc1`, the “viability, % of control” value was 96.6% (inactive).

Regarding `O=C(N[C@@H]1CCCc2c1cnn2-c1ccc(F)cc1F)c1ccccn1`, the Potency is 14.6 µM (active). As for `COc1ccccc1N1CCN(CC[C@@](C)(C(=O)C2CCCCC2)c2ccccc2)CC1`, the Potency was 14.6 µM (active). On to `CCN1CCC[C@@H]1CNC(=O)c1ccc2c(c1)NC(=O)c1cccc(C)c1S2`, for which the Potency is 20.6 µM (active).

As to `CC(C)c1cc2c(N3CCN(C4=NCC(C)(C)S4)CC3)ncnc2s1`, the Potency is 5.8 µM (active). On to `Cc1c(C(=O)Nc2ccc(N3CC(C)OC(C)C3)nc2)cccc1-c1ccc(OC(F)(F)F)cc1` (stereo not given), for which the Potency is 10.3 µM (active).

For `FC(F)(F)c1ccccc1-c1cc(C(F)(F)F)c2nc(C3=NOC4(CCCCC4)C3)[nH]c2c1`, the Potency was 16.4 µM (active). Regarding `C1N2CN3CN1CN(C2)C3`, the “viability, % of control” value was 79.5% (inactive). On to `C[C@]12C=CC(=O)C=C1CC[C@@H]1[C@@H]2[C@@H](O)C[C@@]2(C)[C@H]1CC[C@]2(O)C(=O)COC(=O)CCC(=O)O`, for which the “viability, % of control” value is 85.6% (inactive). In the case of `CC(C(=O)O)c1ccc(C(=O)c2cccs2)cc1` (stereo not given), the “viability, % of control” value was 72% (inactive). Take `Clc1ccc2c(c1)C1=NCCN1c1c(-c3noc(C4CC4)n3)ncn1-2`: the “viability, % of control” value is 78.8% (inactive). Take `N[C@@H](CC(=O)N1CCn2c(nnc2C(F)(F)F)C1)Cc1[nH]nc2c(F)c(F)ccc12`: the “viability, % of control” value is 83.2% (inactive). For `O=C(Cn1c2ccccc2c2nc3n(c(=O)c21)CCS3)N1CCCC1`, the “viability, % of control” value was 75.2% (inactive). Regarding `C[N+]1(CC2COC(c3ccccc3)(c3ccccc3)O2)CCCCC1` (stereo not given), the Potency was 10 µM (active). On to `CCc1cc2c(=O)c(-c3nc4ccccc4s3)coc2c(CN2CCCCC2)c1O`, for which the “viability, % of control” value was 82.9% [at 17.3 µM] (inactive). On the same count and under the same terms, with `O=C(O)CNC(=O)c1ccccc1I` the figure was 56.4% (inactive). As to `CC(CNS(=O)(=O)C(C)C)c1ccc(-c2ccc(C#N)cc2)cc1` (stereo not given), the Potency is 2.59 µM (active). As to `COC(=O)C(Cc1ccc(OCCn2c(=O)sc3cc(C(=O)c4ccccc4)ccc32)cc1)C(=O)OC`, the Potency was 18.4 µM (active).

On to `CNC(C)C(=O)NC(C(=O)N1CCCC1C(=O)Nc1cccc2ncccc12)C(C)C` (stereo not given), for which the Potency is 11.6 µM (active). As to `COc1ccc(CCCN2CCC(COC(c3ccccc3)c3ccccc3)CC2)cc1`, the Potency is 10.3 µM (active). Regarding `O=c1[nH]c(=O)c2[nH]c(=O)[nH]c2[nH]1`, the viability, % of control is 120% [at 9.25 µM] (inactive). For `COc1ccccc1-c1ccc(-c2cn(C(=O)N3CCCCC3Cc3ccccc3)nn2)cc1` (stereo not given), the Potency is 14.6 µM (active).

In the case of `CC1(c2nc3c(C(N)=O)cccc3[nH]2)CCCN1` (stereo not given), the “viability, % of control” value was 69.8% (inactive). Regarding `CC(C)CCC(=O)CC1c2ccccc2C(=O)N1c1ccc2ccc(Cl)nc2n1` (stereo not given), the “viability, % of control” value was 67.7% (inactive). For `O=C(NCc1ccccc1)c1ccc2c(=O)n(-c3cccc(C(F)(F)F)c3)c(=S)[nH]c2c1`, the “viability, % of control” value is 73.3% (inactive). For `CN(C)C/C=C/C(=O)Nc1cccc(C(=O)Nc2ccc(Nc3nccc(-c4cccnc4)n3)cc2)c1`, the Potency is 0.461 µM (active).

Turning to `COc1cc(OC)c(NC(=O)c2ccc(Cc3cc4c(cc3C)C(C)(C)CCC4(C)C)o2)c(OC)c1`, the Potency was 11.6 µM (active). Regarding `CC(C)(C)NCC(O)COc1cccc2c1CCCC2=O` (stereo not given), the “viability, % of control” value was 77.5% (inactive). For `CN(C)c1nc(NC2CCC(NC(=O)c3ccc(F)c(F)c3)CC2)nc2ccccc12` (stereo not given), the Potency is 0.82 µM (active). Turning to `Nc1ccc(C(=O)Nc2ccccc2N)cc1`, the Potency is 7.5 µM (active).
